Reference: paper PMC8769072, “Proteome‐scale mapping of binding sites in the unstructured regions of the human proteome” (Molecular Systems Biology, 2022)

Target: WDR5 21-334, P61964

Binder | selected by phage display
SARSGYVIQGSSDLIA [SVEP1, Q4LDE5] | confidence 2 (active)
PQNRTSAYSLEHADLG [SIPA1, Q96FS4] | confidence 2 (active)
NQAVNFLRMSARVDAV [CHMP1B, Q7LBR1] | confidence 2 (active)
ARTVLWNPEDLIPLPI [ZC3H4, Q9UPT8] | confidence 2 (active)
IPTSRSTPYKPIDDRI [SPATA5, Q8NB90] | confidence 2 (active)
DFTAPDVWYPGGMVSR [AR, P10275] | confidence 2 (active)
WEQDGGRWLPGHAMAM [RRAD, P55042] | confidence 2 (active)
SARVNPQDGTNTLTRI [EHMT1, Q9H9B1] | confidence 2 (active)
SARSTPLTVDRSPDSS [PDZRN4, Q6ZMN7] | confidence 2 (active)

Target: YAP1 169-207, P46937
Sequence (P46937 169-207): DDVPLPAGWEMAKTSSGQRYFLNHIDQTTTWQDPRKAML

Binder | selected by phage display
APHPYSPQPPPYHELS [DVL2, O14641] | confidence 3 (active)
TGTPQESLPTYTQTLR [STPG3, Q8N7X2] | confidence 3 (active)
LPPYPEHLTSPLSPAQ [ZNF783, Q6ZMS7] | confidence 2 (active)
SSATLPPPYQLINVPP [GAB1, Q13480] | confidence 4 (active)
HPPTYVQNVVPQNTPM | confidence 2 (active)
PSAMLPIYPAIDIDAQ [ANKRD17, O75179] | confidence 2 (active)
NNSLPPYAQGLASPQG [TBP, P20226] | confidence 3 (active)
AAATAGAPTALPAYPA [TMEM158, Q8WZ71] | confidence 2 (active)
EPPPSYDEAVKMAKPR | confidence 3 (active)
TEVYGEFYPVPPPYSV | confidence 4 (active)
YTREGEPLPPPYSLRE [TPSG1, Q9NRR2] | confidence 3 (active)
DGKGAKPPEYRNYQIV [MFSD6, Q6ZSS7] | confidence 3 (active)
EYQQVPNSDPPRYEFL [MAGEB18, Q96M61] | confidence 2 (active)
LYPPPSHAAEDSLPPY [TMEM59L, Q9UK28] | confidence 2 (active)
SVLPPSYASDRLSGNN [ALKBH5, Q6P6C2] | confidence 2 (active)
HEVVLRTAAPPDYTLA [NLGN1, Q8N2Q7] | confidence 3 (active)
ADTPPPAYLPPEDPMT [SMAD1, Q15797] | confidence 2 (active)
SMAPPAYSLYTPEPPP | confidence 3 (active)
ASSAPALETDSSPPPY | confidence 2 (active)
PPAYEDVVHRPGTPPP [WBP1, Q96G27] | confidence 3 (active)
IELLPSYSTATLIDEP [SLC34A2, O95436] | confidence 3 (active)
IAPPQYVTTSASNIVS | confidence 4 (active)
